Screening results: PubChem, National Center for Advancing Translational Sciences (NCATS)
Compounds with a hit are over-represented: about 19% of the library has one in this group of screens.
ELG1 DNA repair – inhibitors of ELG1-dependent DNA repair in HEK293T cells; Potency, µM (highest dose often 46.1 µM), for the others: at the top dose activity change, negative = inhibition, usual class: inhibitors; 330,000 compounds, 2.3% hits; HEK293T ELG1-luciferase reporter, luminescence, 16 h; DNA damage induced by 5-fluorouridine; note: potency is the fitted concentration of half-maximal effect; nearly all actives have a fitted effect of over 55% in size
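In this reporter screen, reduction of luminescence relative to DMSO vehicle indicated activity. Compounds and 5-fluorouridine were added together to 2,000 cells per well, incubated for 16 hr at 37 °C, then developed with ONE-Glo.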
TDP1 block – blocks human tyrosyl-DNA phosphodiesterase 1 | Q9NUW8 | 350,000 compounds, 0.28% hits | recombinant TDP1, AlphaScreen DNA substrate cleavage | AID 485290 | Potency, µM (titrated, usually from 130 µM), inactives show at the highest dose activity change, negative = inhibition, actives largely listed as inhibitors; note: potency is the fitted concentration of half-maximal effect; nearly all actives have a fitted effect of over 40% in size
Target sequence (Q9NUW8 whole entry, looked up): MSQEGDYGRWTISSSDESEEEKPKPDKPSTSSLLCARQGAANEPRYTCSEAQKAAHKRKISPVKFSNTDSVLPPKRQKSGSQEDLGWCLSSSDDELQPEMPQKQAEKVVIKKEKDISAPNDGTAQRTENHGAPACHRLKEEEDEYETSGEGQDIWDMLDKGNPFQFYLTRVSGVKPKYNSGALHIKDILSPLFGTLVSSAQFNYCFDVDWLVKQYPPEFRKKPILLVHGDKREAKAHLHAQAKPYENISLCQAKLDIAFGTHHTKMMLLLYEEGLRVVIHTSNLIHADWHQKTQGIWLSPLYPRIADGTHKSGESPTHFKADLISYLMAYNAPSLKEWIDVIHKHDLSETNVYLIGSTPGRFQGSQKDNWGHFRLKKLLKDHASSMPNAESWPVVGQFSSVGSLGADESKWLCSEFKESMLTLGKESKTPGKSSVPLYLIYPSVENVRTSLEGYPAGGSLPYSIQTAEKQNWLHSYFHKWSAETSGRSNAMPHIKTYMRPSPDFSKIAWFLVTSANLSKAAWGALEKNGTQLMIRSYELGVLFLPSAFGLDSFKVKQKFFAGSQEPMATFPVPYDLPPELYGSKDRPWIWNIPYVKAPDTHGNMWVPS
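Steps: enzyme plus compound, 15 min RT; add biotin/phosphotyrosine-FITC oligonucleotide (15 nM final), react 5 min; add donor/acceptor beads (10 ug/ml final), 10 min; read AlphaScreen. Tdp1 at 1 nM final.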
DT40 TDP1 no CPT – qHTS for Inhibitors of human tyrosyl-DNA phosphodiesterase 1 (TDP1): qHTS in cells in absence of CPT; DT40 Tdp1-/- hTDP1 cells, no CPT, ATP luminescence, 48 h; Potency, µM (top dose mostly 46.2 µM), for the others: top-dose activity change, negative = growth inhibition, actives largely listed as inhibitors; AID 686978, 2013; 420,000 compounds, 15% hits; note: potency is the fitted concentration of half-maximal effect; nearly all actives have a fitted effect of over 55% in size
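DT40 Tdp1-/-;hTDP1 cells, no CPT (DMSO vehicle only), 400 cells/well; compounds pin-transferred; ≥48 hr, 37 °C; CellTiter-Glo 30 min RT dark, luminescence read.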
DT40 TDP1 CPT – growth inhibition of DT40 Tdp1-/-;hTDP1 cells with camptothecin (screen for TDP1 inhibitors). chicken DT40 Tdp1-/-;hTDP1 cells + 20 nM CPT, ATP luminescence, 48 h. Potency, µM (top dose mostly 46.2 µM), for inactives: at the top dose activity change, negative = growth inhibition, most hits filed as inhibitors. 420,000 compounds, 12% hits. AID 686979; note: potency is the fitted concentration of half-maximal effect; nearly all actives have a fitted effect of over 55% in size
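Chicken DT40 Tdp1-/- cells complemented with human TDP1, 400 cells/well, exposed to compounds plus 20 nM camptothecin for at least 48 h at 37 C; viability read as ATP content by CellTiter-Glo luminescence.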
IL-1B inflam inh – blocks inflammasome-driven IL-1 beta release; 360,000 compounds, 4.7% hits; THP-1 LPS/ATP IL-1B secretion, AlphaLISA, 16 h; stronger effect = lower value; activity change, % at 57.5 µM; AID 743279; in the data active = activity change below about -50%; inconclusive = mostly about -30% to -49%
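Secreted IL-1B measured by AlphaLISA bead assay after 16 h compound exposure of THP-1 cells; compounds (final up to 57.5 uM) added 1 h before LPS (250 ng/mL) and ATP (1.25 mM) stimulation; lower signal means less secretion.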
Giardia kill – Giardia lamblia killing; activity change, % at 7.66 µM, hits read low; 340,000 compounds, 0.15% hits; Giardia lamblia trophozoite viability; in the data active = activity change below about -80%; inconclusive = between about -30% and that limit;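 note: parasites exposed to compound for two days anaerobically before the ATP read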
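ATP-content bioluminescence gauges trophozoite survival. Cells (100/well) receive compound and incubate anaerobically for 48 hrs at 37 deg C; detection reagent follows for 15-30 min at room temperature.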
Numbers without * were called inactive; ? = inconclusive; nt = no result given; [ ] = remark or other dose. Unless noted, calls come from the whole dose curve; as a rule, active = well fitted curve in the direction sought with a large enough effect; inconclusive = small, poorly fitted or top-dose-only effect, or another doubt; inactive = no such curve, though single readings can be large; an effect the other way counts as inactive or inconclusive. % is set by controls: 0 for no effect and ±100 for the full control effect.

SMILES	ELG1 DNA repair	TDP1 block	DT40 TDP1 no CPT	DT40 TDP1 CPT	IL-1B inflam inh	Giardia kill
CCCCN(C(=O)Cc1ccc(S(=O)(=O)N2CCOCC2)s1)c1ccccc1	-6.4%	-14.6%[0.505 µM]	20.6µM*	?	22.4	-5.8
COc1cc(Br)cc(-c2nc3c(c(=O)[nH]c(=O)n3Cc3ccccc3)n2C)c1O	-7.3%	7.1%	23.1µM*	16.4µM*	27.8	5.9
Cc1nnc(N/N=C/c2ccccc2O)n1N	-19.5%	5.0%	3.9%	-16.7%	0.0	-10.9
Cc1ccc(NC(=O)CSc2nc3cc(C(=O)NCC4CCCO4)ccc3c(=O)n2CC2CCCO2)cc1 (stereo not given)	nt	nt	?	?	-5.8	nt
Cc1cccc(N=C2NC(=O)c3cc([N+](=O)[O-])ccc32)c1	-10.8%	7.9%	0.6%	1.8%	42.9	13.7
CC(C)(C)c1ccc(Oc2ccc(NC(=O)C3CC=CCC3C(=O)O)cc2)cc1 (stereo not given)	19.9%	nt	6.4%	29.4%	13.5	9.0
CCc1cccc(NC(=O)CCCn2nc(C)c3c(C)n(-c4ccccc4)nc3c2=O)c1	2.9%	0.0%	-20.4%	?	-22.6	15.7
CCC1C(=O)CC2CCN3C(=O)CCC1C23 (stereo not given)	nt	3.8%	nt	nt	nt	8.8
Cn1c(=O)c2c(nc(CN3CCC(C(N)=O)CC3)n2CCCc2ccccc2)n(C)c1=O	-9.6%	0.5%	?	-27.4%	0.1	7.8
CCOC(=O)N1CCN(S(=O)(=O)c2ccc(F)c(C(=O)Nc3ccc(C(C)C)cc3)c2)CC1	?	2.6%	18.4µM*	18.4µM*	0.6	15.8
Cc1ccccc1C(=O)NNC(=S)Nc1cccc(C(F)(F)F)c1	?	8.0%	23.1µM*	?	-1.6	8.3
CC(CN1C(C)CCCC1C)OC(=O)c1ccccc1F (stereo not given)	4.1%	nt	4.6%	4.6%	4.7	-18.5
COc1cc(-c2cc(NC(C)=O)c3ncc(-c4cc(OC)c(OC)c(OC)c4)n3c2)cc(OC)c1OC	nt	nt	7.31µM*	8.2µM*	-1.3	nt
COc1ccc2c(-c3ccc(SC)cc3)c(-c3ccc(S(C)(=O)=O)cc3)sc2c1	-0.7%	-1.5%	?	?	-0.5	10.9
CC1CCN(c2c([N+](=O)[O-])c(=O)oc3ccccc23)CC1	0.2%	2.7%	23.1µM*	16.4µM*	-13.5	6.8
O=C(NCCc1ccccc1)c1ccc2nc(-c3ccco3)c(-c3ccco3)nc2c1	?	-2.0%	18.4µM*	20.6µM*	?	7.3
C=CCc1ccccc1OCC(=O)N/N=C/c1ccc(OC(C)=O)cc1OC(C)=O	?	7.6%	6.51µM*	5.8µM*	57.2	3.7
CCC1(OC(=O)CN(C)C)C(=O)OCc2c1cc1n(c2=O)Cc2cc3c(N)cccc3nc2-1 (stereo not given)	nt	nt	0.184µM*	0.164µM*	-97.1*	9.7
COc1ccc(-c2ccc(OC)c([C@H]3[C@H]4C=CC[C@@H](C)[C@@H]4C(=O)N3Cc3ccccc3)c2)cc1OC	-20.0%	2.4%	16.4µM*	?	-16.8	-10.6
CCC(=O)c1ccc(OCC(O)CN(CCc2ccccc2)Cc2ccccc2)cc1 (stereo not given)	?	-3.8%	20.6µM*	?	-80.0*	-12.8
